From PubChem BioAssay (NCI)
The panel holds about 83,000 compounds, 20% with a hit somewhere; the sample as a whole holds those more often.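 For each line, cells grew in 96-well plates with the test compound present at a single concentration for 48 hours.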 Active and inactive are the calls of the source. The calls were made as follows: active = growth percent below 10; inactive = the rest.

Key:
Test in all cases: NCI-60 one-dose screen, 48 h (100 = growth as untreated, 0 = no growth, -100 = all killed)
HCT-15 colon = conditions: 10 µM unless noted
HT29 colon = conditions: 10 µM unless noted
SNB-75 CNS = conditions: 10 µM unless noted
U251 CNS = conditions: 10 µM unless noted
PC-3 prostate = conditions: 10 µM unless noted
SK-MEL-5 melanoma = conditions: 10 µM unless noted
UACC-62 melanoma = conditions: 10 µM unless noted
LOX IMVI melanoma = conditions: 10 µM
SK-MEL-28 melanoma = conditions: 10 µM unless noted
SK-MEL-2 melanoma = conditions: 10 µM unless noted
EKVX NSCLC = conditions: 10 µM unless noted
SN12C renal = conditions: 10 µM unless noted
UO-31 renal = conditions: 10 µM unless noted
TK-10 renal = conditions: 10 µM unless noted
ACHN renal = conditions: 10 µM unless noted
CAKI-1 renal = conditions: 10 µM unless noted
A498 renal = conditions: 10 µM unless noted
CCRF-CEM leukemia = conditions: 10 µM unless noted
MOLT-4 leukemia = conditions: 10 µM unless noted
SNB-19 CNS = conditions: 10 µM unless noted

Measured: growth

O=C1CC(Sc2n[nH]c(-c3ccncc3)n2)C(=O)N1c1ccc(Br)cc1 (stereo not given)
inactive: HCT-15 colon 102% | HT29 colon 112% | SNB-75 CNS 106% | U251 CNS 107% | PC-3 prostate 118% | SK-MEL-5 melanoma 115% | UACC-62 melanoma 96.9% | LOX IMVI melanoma 100% | SK-MEL-28 melanoma 108% | SK-MEL-2 melanoma 116% | EKVX NSCLC 106% | SN12C renal 93.6% | UO-31 renal 88.7% | TK-10 renal 101% | ACHN renal 109% | CAKI-1 renal 99.9% | A498 renal 111% | CCRF-CEM leukemia 88.9% | MOLT-4 leukemia 115%

CC(C)CSc1nc(NCCc2c[nH]c3ccccc23)c(C#N)c(-c2ccc(F)cc2)n1
active: HT29 colon 5.49%
inactive: HCT-15 colon 19.6% | SNB-75 CNS 61.1% | U251 CNS 21.1% | PC-3 prostate 26.2% | SK-MEL-5 melanoma 17.3% | UACC-62 melanoma 60.6% | LOX IMVI melanoma 12.4% | SK-MEL-28 melanoma 79.1% | SK-MEL-2 melanoma 78.9% | EKVX NSCLC 45.9% | UO-31 renal 70.3% | TK-10 renal 92.4% | ACHN renal 59.6% | CAKI-1 renal 49.2% | A498 renal 92.8% | CCRF-CEM leukemia 22.1% | MOLT-4 leukemia 27.9%

COc1ccc(C2(SCCNCc3cc(N(C)C)ccn3)c3ccccc3C=Cc3ccccc32)cc1
active: HCT-15 colon 2.66% | HT29 colon -43% | SNB-75 CNS 9.76% | U251 CNS 0.439% | SK-MEL-5 melanoma -20.3% | LOX IMVI melanoma 2.34% | SK-MEL-2 melanoma -34.9% | CCRF-CEM leukemia 8.49% | MOLT-4 leukemia 8.17%
inactive: PC-3 prostate 13.8% | UACC-62 melanoma 38% | SK-MEL-28 melanoma 29.9% | EKVX NSCLC 15.8% | UO-31 renal 33.7% | TK-10 renal 50.3% | ACHN renal 37.7% | CAKI-1 renal 26.5% | A498 renal 65.9%

COc1ccc(C(=O)/C=C/c2ccc(Cl)c(Cl)c2)cc1S(N)(=O)=O
inactive: PC-3 prostate 10.1% | SK-MEL-2 melanoma 66.9% | EKVX NSCLC 24.1% | A498 renal 109% | CCRF-CEM leukemia 12.4%
active: HCT-15 colon -37.9% | HT29 colon -50.3% | SNB-75 CNS 6.46% | SNB-19 CNS 5.07% | U251 CNS -95.8% | LOX IMVI melanoma -69% | SK-MEL-28 melanoma -33.7% | SN12C renal -2.78% | UO-31 renal -80.5% | TK-10 renal 5.47% | ACHN renal -69.7% | CAKI-1 renal -7.4%

O=C(c1ccc(Cl)cc1)c1ccc(OCCCN2CCN(c3ccncc3)CC2)cc1
active: HCT-15 colon -18.6% | SK-MEL-5 melanoma -47.7% | UACC-62 melanoma -63.5%
inactive: HT29 colon 11.2% | SNB-75 CNS 69.4% | U251 CNS 28.6% | PC-3 prostate 26.9% | LOX IMVI melanoma 10.1% | SK-MEL-28 melanoma 14.8% | SK-MEL-2 melanoma 70.1% | EKVX NSCLC 32.6% | UO-31 renal 40% | TK-10 renal 82.2% | ACHN renal 74% | CAKI-1 renal 56.7% | A498 renal 80.5% | CCRF-CEM leukemia 21.5% | MOLT-4 leukemia 15.7%

Cc1cc2nc3c4ccccc4n(CC4=NCCN4)c3nc2cc1C
active: HCT-15 colon 0.357% | HT29 colon -74.3% | U251 CNS -72.5% | SK-MEL-5 melanoma -91.7% | UACC-62 melanoma -91.2% | SK-MEL-28 melanoma -93.5% | SN12C renal -6.68% | UO-31 renal -95.2% | ACHN renal -100% | CAKI-1 renal -70% | MOLT-4 leukemia -19.4%
inactive: SNB-75 CNS 25.1% | SNB-19 CNS 15.8% | SK-MEL-2 melanoma 66.7% | EKVX NSCLC 60.4% | TK-10 renal 64.4% | A498 renal 63.8%

CCCCn1c(O)c(N=Nc2nc(-c3cc4ccccc4oc3=O)cs2)c2cc(Br)ccc21
inactive: HCT-15 colon 102% | HT29 colon 112% | SNB-75 CNS 102% | U251 CNS 101% | PC-3 prostate 97.4% | SK-MEL-5 melanoma 98.3% | UACC-62 melanoma 93.5% | LOX IMVI melanoma 94.7% | SK-MEL-28 melanoma 104% | SK-MEL-2 melanoma 116% | EKVX NSCLC 97.1% | SN12C renal 101% | UO-31 renal 85% | TK-10 renal 115% | ACHN renal 106% | CAKI-1 renal 102% | A498 renal 103% | CCRF-CEM leukemia 104% | MOLT-4 leukemia 107%

Clc1ccc(-c2ccc(OCCCN3CCN(c4ccncc4)CC3)cc2)cc1
inactive: SNB-75 CNS 83.6% | U251 CNS 35.7% | PC-3 prostate 24.6% | SK-MEL-5 melanoma 13.7% | UACC-62 melanoma 74% | SK-MEL-28 melanoma 90.1% | SK-MEL-2 melanoma 100% | EKVX NSCLC 30.7% | UO-31 renal 66.3% | TK-10 renal 89.5% | ACHN renal 87.8% | CAKI-1 renal 66.6% | A498 renal 84.7%
active: HCT-15 colon -66% | HT29 colon -30.6% | LOX IMVI melanoma -89.8% | CCRF-CEM leukemia 4.35% | MOLT-4 leukemia 1.95%

Nc1n[nH]c2cccc(C#Cc3cccc(NC(=O)c4cccc(Cl)c4)c3)c12
inactive: HCT-15 colon 20% | HT29 colon 37.8% | SNB-75 CNS 35.7% | SNB-19 CNS 55.2% | U251 CNS 46.1% | PC-3 prostate 20.5% | UACC-62 melanoma 32.4% | LOX IMVI melanoma 17.7% | SK-MEL-2 melanoma 12.7% | EKVX NSCLC 44.9% | SN12C renal 28.5% | UO-31 renal 21.5% | TK-10 renal 49.9% | ACHN renal 18.2% | CAKI-1 renal 18.8% | A498 renal 50.4% | CCRF-CEM leukemia 15%

CCCCCCCCc1ccc(C(=O)Nc2ccc(C)cc2C(=O)O)cc1C
inactive: HCT-15 colon 94% | HT29 colon 108% | SNB-75 CNS 92.4% | U251 CNS 88.1% | PC-3 prostate 84.2% | SK-MEL-5 melanoma 94.3% | UACC-62 melanoma 91.3% | LOX IMVI melanoma 101% | SK-MEL-28 melanoma 109% | SK-MEL-2 melanoma 97.5% | EKVX NSCLC 88.4% | UO-31 renal 78.6% | TK-10 renal 102% | ACHN renal 84.4% | CAKI-1 renal 78.2% | A498 renal 98.8% | CCRF-CEM leukemia 79.8% | MOLT-4 leukemia 90.8%

O=C(CSc1nc2ccccc2c(=O)[nH]1)NCCN1CCCCC1
inactive: HCT-15 colon 97.5% | HT29 colon 108% | SNB-75 CNS 79.1% | U251 CNS 98.7% | PC-3 prostate 91.2% | SK-MEL-5 melanoma 100% | UACC-62 melanoma 90.7% | LOX IMVI melanoma 98.3% | SK-MEL-28 melanoma 98.7% | SK-MEL-2 melanoma 92.5% | EKVX NSCLC 93.7% | SN12C renal 96.4% | UO-31 renal 78.6% | TK-10 renal 94.9% | ACHN renal 103% | CAKI-1 renal 82.4% | A498 renal 105% | CCRF-CEM leukemia 98.5% | MOLT-4 leukemia 103%

CCCCCCCCc1ccc(S(=O)(=O)Nc2ccc(CC)cc2C(=O)O)cc1
inactive: HCT-15 colon 85.7% | HT29 colon 124% | SNB-75 CNS 106% | U251 CNS 92.9% | PC-3 prostate 89.7% | SK-MEL-5 melanoma 80.3% | UACC-62 melanoma 81.3% | LOX IMVI melanoma 99.9% | SK-MEL-28 melanoma 104% | SK-MEL-2 melanoma 86.7% | EKVX NSCLC 90.5% | UO-31 renal 84.8% | TK-10 renal 104% | ACHN renal 96% | CAKI-1 renal 89% | A498 renal 104% | CCRF-CEM leukemia 77.9% | MOLT-4 leukemia 91.1%

CCOC(=O)C(N=Nc1ccc(S(=O)(=O)N=C(N)N)cc1)C(C)=O (stereo not given)
inactive: HCT-15 colon 108% | HT29 colon 107% | SNB-75 CNS 74.3% | U251 CNS 98.6% | PC-3 prostate 98.5% | SK-MEL-5 melanoma 102% | UACC-62 melanoma 99.2% | LOX IMVI melanoma 109% | SK-MEL-28 melanoma 109% | SK-MEL-2 melanoma 119% | EKVX NSCLC 111% | SN12C renal 101% | UO-31 renal 97.6% | TK-10 renal 88.6% | ACHN renal 98.2% | CAKI-1 renal 96.3% | A498 renal 102% | CCRF-CEM leukemia 101% | MOLT-4 leukemia 110%

COc1ccc(NC(=O)Cn2c3c(sc2=O)[C@H]2[C@@H](O)[C@@H](O)[C@H](O)[C@@H]2CS3)cc1
inactive: HCT-15 colon 104% | HT29 colon 110% | SNB-75 CNS 88.5% | SNB-19 CNS 106% | U251 CNS 99.7% | SK-MEL-5 melanoma 106% | UACC-62 melanoma 99.8% | SK-MEL-28 melanoma 103% | SK-MEL-2 melanoma 101% | EKVX NSCLC 97.4% | SN12C renal 98.8% | UO-31 renal 90.2% | TK-10 renal 112% | ACHN renal 96.6% | CAKI-1 renal 97.2% | A498 renal 111% | MOLT-4 leukemia 108%

CN(C)c1ccnc(CNCCSC2(c3ccccc3)c3ccccc3C=Cc3ccccc32)c1
inactive: UO-31 renal 13.5% | ACHN renal 12.8%
active: HCT-15 colon -36.9% | HT29 colon -46.4% | SNB-75 CNS -10.9% | U251 CNS -77.1% | PC-3 prostate -23.3% | SK-MEL-5 melanoma -99.4% | UACC-62 melanoma -32.2% | LOX IMVI melanoma -96.2% | SK-MEL-28 melanoma -64.6% | SK-MEL-2 melanoma -46.6% | EKVX NSCLC -24.3% | TK-10 renal 0.124% | CAKI-1 renal 3.63% | A498 renal -38.8% | CCRF-CEM leukemia -2.57% | MOLT-4 leukemia 7.41%

CCN(CC)c1ccnc(CNCCSC(c2ccccc2)(c2ccccc2)c2ccc(OC)cc2)c1
active: HCT-15 colon -58.2% | HT29 colon -63.1% | SNB-75 CNS 3.35% | U251 CNS -80.3% | PC-3 prostate -36% | SK-MEL-5 melanoma -99.9% | UACC-62 melanoma -39.3% | LOX IMVI melanoma -99.2% | SK-MEL-28 melanoma -48.5% | SK-MEL-2 melanoma -35.8% | EKVX NSCLC -8.82% | UO-31 renal 8.36% | TK-10 renal 1.59% | CAKI-1 renal 0.0931% | A498 renal -84.5% | CCRF-CEM leukemia -3.59%
inactive: ACHN renal 12.2% | MOLT-4 leukemia 12.9%

CC(C)CSc1nc(NCCc2c[nH]c3ccccc23)c(C#N)c(-c2ccc(Cl)cc2)n1
inactive: HCT-15 colon 29.8% | HT29 colon 15.1% | SNB-75 CNS 77.3% | U251 CNS 23.8% | PC-3 prostate 23.1% | SK-MEL-5 melanoma 30% | UACC-62 melanoma 74.1% | LOX IMVI melanoma 22.5% | SK-MEL-2 melanoma 90.1% | EKVX NSCLC 46.1% | UO-31 renal 65.1% | TK-10 renal 108% | ACHN renal 67.4% | CAKI-1 renal 50.1% | A498 renal 113% | CCRF-CEM leukemia 20.6% | MOLT-4 leukemia 20.8%
